Assay outcomes deposited in PubChem by several laboratories.
HSF1 inhib = HSF1 inhibition | NIH3T3-HGL HSE-luciferase, MG132-induced, luminescence 8 h; active compounds read low | activity change, negative = inhibition, % at 7.5 µM (by protocol) | hit rate 0.77% among 300,000;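 active = more than half of replicate wells show activity change below -50%, luminescence cut by over half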;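 note: luciferase reports HSF-1 transcriptional activity via heat shock element; 0% = median of DMSO wells and -100% = zero luminescence signal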
HSF-1 act = increases HSF-1 driven luciferase reporter signal; NIH3T3-HGL HSF-1 luciferase reporter, MG132, 8 h; 100% = twice DMSO control signal; activation, % at 9 µM; hit rate 1.7% among 300,000;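 active = mean replicate activation of at least 50% with a set share of replicates each reaching 50%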;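 note: 0% = median of the neutral control wells and 100% = twice that signal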
Hsp70 act = Hsp70 transcriptional activation, primary screen; HeLa Hsp70 promoter luciferase reporter, luminescence; scaled: vehicle 0, proteasome-inhibitor control 100%; activation, % at 10 µM; hit rate 0.04% among 200,000; AID 1203;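 active = activation above the mean across all tested compounds plus 3 SD, cutoff set per campaign, cut at about 5.5% in these data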;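 note: 100% = MG132 at 30 µM as the positive control and 0% = DMSO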
NALP1 inh = blocks the NALP1 inflammasome reconstituted in yeast | S. cerevisiae NALP1/ASC/caspase-1 growth, X-gal OD620, 72 h | hit rate 0.61% among 280,000 | inhibition, % at 10 µM; in the data active = inhibition mostly above about 24%, no sharp cut-off; inactive = mostly below about 32%
HSP90 refold inh = inhibitors of HSP90 luciferase refolding in rabbit reticulocyte lysate; hit rate 0.91% among 290,000; luciferase refolding luminescence, 3 h; inhibition, % at 5.6 µM;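 active = inhibition above the screen-wide mean plus 3 SD, computed separately per campaign, cut at about 16% in these data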;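 note: 0% = DMSO wells and 100% = 60 µM geldanamycin wells; inhibitors lower the luminescence because luciferase stays unfolded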
p-CIP stab down = lowers stability of the mouse p/CIP coactivator protein; Q05BA5; F442A p/CIP-EGFP cells, EGFP fluorescence, 16 h; decrease of EGFP signal, % at 10 µM; hit rate 0.01% among 290,000;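 active = EGFP signal decrease of at least 30% at 10 µM or well 3 SD below plate mean, unless failing retest; inactive = the rest, including hits failing retest or dose response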
Target sequence (Q05BA5 1-1403): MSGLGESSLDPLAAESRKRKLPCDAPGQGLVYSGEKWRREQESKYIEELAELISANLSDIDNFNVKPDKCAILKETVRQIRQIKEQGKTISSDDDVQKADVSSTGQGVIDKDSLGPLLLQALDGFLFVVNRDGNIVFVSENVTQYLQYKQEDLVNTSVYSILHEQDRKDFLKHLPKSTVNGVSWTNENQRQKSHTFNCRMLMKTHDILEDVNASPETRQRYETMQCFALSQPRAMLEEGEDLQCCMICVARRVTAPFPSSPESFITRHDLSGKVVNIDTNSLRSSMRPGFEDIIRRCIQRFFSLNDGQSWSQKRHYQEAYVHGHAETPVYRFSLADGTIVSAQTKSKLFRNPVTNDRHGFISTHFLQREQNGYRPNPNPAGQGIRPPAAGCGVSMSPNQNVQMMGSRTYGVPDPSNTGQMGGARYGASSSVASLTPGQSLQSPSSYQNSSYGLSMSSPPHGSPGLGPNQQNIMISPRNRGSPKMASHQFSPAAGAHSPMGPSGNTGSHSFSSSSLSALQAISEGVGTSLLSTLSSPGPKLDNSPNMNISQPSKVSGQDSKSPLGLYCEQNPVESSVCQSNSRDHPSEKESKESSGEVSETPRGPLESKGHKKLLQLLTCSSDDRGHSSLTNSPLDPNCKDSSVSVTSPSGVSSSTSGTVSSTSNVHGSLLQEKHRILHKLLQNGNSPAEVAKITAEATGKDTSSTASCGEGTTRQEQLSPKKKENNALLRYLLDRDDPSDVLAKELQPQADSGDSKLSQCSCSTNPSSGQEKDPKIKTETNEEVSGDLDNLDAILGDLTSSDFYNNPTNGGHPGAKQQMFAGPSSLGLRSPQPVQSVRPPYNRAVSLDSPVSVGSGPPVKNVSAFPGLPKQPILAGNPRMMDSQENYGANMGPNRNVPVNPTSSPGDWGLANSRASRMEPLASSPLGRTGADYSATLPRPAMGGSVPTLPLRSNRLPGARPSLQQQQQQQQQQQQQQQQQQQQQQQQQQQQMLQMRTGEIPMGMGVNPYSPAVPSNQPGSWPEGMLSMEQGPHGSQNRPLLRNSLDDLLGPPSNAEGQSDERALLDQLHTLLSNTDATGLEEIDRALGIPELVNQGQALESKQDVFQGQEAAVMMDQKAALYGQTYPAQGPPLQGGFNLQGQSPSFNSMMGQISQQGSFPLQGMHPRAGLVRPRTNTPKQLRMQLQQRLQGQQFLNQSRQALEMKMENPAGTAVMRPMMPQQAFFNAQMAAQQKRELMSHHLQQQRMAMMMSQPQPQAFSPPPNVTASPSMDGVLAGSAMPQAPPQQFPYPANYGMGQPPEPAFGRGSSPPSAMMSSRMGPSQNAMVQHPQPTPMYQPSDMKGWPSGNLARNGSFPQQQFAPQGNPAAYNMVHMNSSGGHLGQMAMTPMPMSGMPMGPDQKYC
Starred values were filed as active, the others as inactive; ? = inconclusive; · = no result shown. Hits are enriched below; roughly 3.8% of the tested compounds scored in any of these assays.

SMILES	HSF1 inhib	HSF-1 act	Hsp70 act	NALP1 inh	HSP90 refold inh	p-CIP stab down
COc1ccc(/C=N\n2nnc3ccccc32)cc1	-39	-37	0	15	29*	-4
COCC(C)NC(=O)c1ccc2nc(-c3ccccc3)c(-c3ccccc3)nc2c1 (stereo not drawn)	-81*	-86	·	·	-2	8
COc1ccc(NC(=S)N2CCN(S(=O)(=O)c3ccc(OC)cc3)CC2)cc1	·	·	·	2	-5	-10
COc1cccc(N2C(=O)C3C(C2=O)C3(c2ccccc2)c2ccccc2)c1 (stereo not drawn)	4	7	·	32*	0	2
CC1(C)Cc2c(C#N)c(N)n(-c3ccccc3)c(=S)c2CO1	28	?	·	8	-4	-5
N/C(=N\OC(=O)CC1CCCCC1)c1ccc(Cl)cc1	20	7	·	32*	2	-10
Cc1ccc2nc(C)cc(Nc3ccc4c(c3)OCCO4)c2c1	-20	-9	1	33*	-2	-11
CC(C)c1nc2ccccn2c1NC1CCCCC1	-4	2	0	24*	2	-18
CN(C(=S)NC(=O)c1ccc(Br)o1)c1ccccc1	1	0	0	7	-2	7
CCc1c(C)nc2ncnn2c1Nc1ccc(C#N)c(Cl)c1	0	1	0	30*	-4	-14
COc1ccc(N2CCN(c3ccc(NC(=O)NN)cc3)CC2)cc1	-67*	-74	·	12	-2	0
Cc1cc(C(=O)N/N=C/c2ccc(N(C)C)o2)cs1	24	3	·	31*	5	-10
CC1CC2C3CCC4=CC(=O)C=CC4(C)C3(F)C(O)CC2(C)C1(O)C(=O)CO (stereo not drawn)	-54*	-55	·	·	-1	-10
O=[N+]([O-])c1nn(-c2ccc3c(c2)OCCO3)n(O)c1=Nc1ccccc1	-89*	-91	-1	-37	2	-3
O=C(CCCNC(=O)/C(=C/c1ccccc1F)NC(=O)c1ccccc1)OCc1ccccc1	-1	8	0	25	-3	2
O=C(Nc1ccccc1N1CCCC1)C1CCN(C(=O)c2ccc(Cl)cc2)CC1	-5	-7	·	·	·	·
Cc1cccc(C(=O)NNC(=O)C2CC2)c1	-5	-20	·	31*	-1	-6
COc1ccc(-c2nc3scc(-c4ccc(OC)c(OC)c4)c3c(=O)o2)cc1	5	20	0	-15	0	-11
CC1CCN(CCc2nc3cc(NC(=O)COc4ccc(Cl)cc4)ccc3n2C)CC1	52	72*	·	-6	2	3
Cc1ccc(O)c(NC(=O)CSc2n[nH]c(C)c2[N+](=O)[O-])c1	48	73*	0	7	2	12
CCn1cc(CN2CCC(C(=O)Nc3ccc(Oc4ccccc4)nc3)CC2)cn1	-5	-15	·	34*	0	-23
Cc1nn(-c2ccccc2)c(C)c1/C=N/Nc1nc2ccccc2[nH]1	337	423*	0	3	7	2
COc1ccc2cc(CN(Cc3ccco3)C(=S)NCC3CCCO3)c(=O)[nH]c2c1 (stereo not drawn)	25	55*	0	12	-2	2
CCc1ccc(OCC(=O)NNC(=O)c2nn(CC)c(=O)c3ccccc23)cc1	-7	-1	0	0	3	9
C(=C\c1ccccc1)/C=N/Nc1nc2ccccc2s1	9	28	1	18	-2	-1
SMILES	HSF1 inhib	HSF-1 act	Hsp70 act	NALP1 inh	HSP90 refold inh	p-CIP stab down
NC(=O)CN1C(=O)NC2(CCCc3ccccc32)C1=O (stereo not drawn)	0	-9	·	45*	-4	-26
NS(=O)(=O)c1cc2c(cc1Cl)NCNS2(=O)=O	-69*	-75	0	26	3	-3
Cc1ccsc1C1CC(=O)OC2=C1C(=O)CC(C)(C)C2 (stereo not drawn)	1	1	0	-3	3	-12
CCC(c1nnnn1CCc1ccccc1)N(Cc1ccco1)Cc1cc2c(C)ccc(C)c2[nH]c1=O (stereo not drawn)	75	128*	-1	14	0	-5
CCC(=O)N1CCN(c2ccc(NC(=O)c3ccc(N4CCOCC4)c([N+](=O)[O-])c3)cc2)CC1	-8	-14	·	38*	1	11
COc1cc(C(=O)NCC2CCCN2S(=O)(=O)c2cccs2)cc(OC)c1OC (stereo not drawn)	11	30	·	·	·	·
O=C(CCl)N(c1ccc(Cl)cc1)c1c[nH]c2ccccc12	-93*	-93	0	21	8	10
CSc1ccc(CN(C)CC(=O)Nc2c(F)cccc2F)cc1	2	5	0	11	3	-15
N/C(=N\OC(=O)CC1CCCCC1)c1ccc(Br)cc1	-1	4	·	2	-2	-26
CCC(c1nnnn1Cc1ccco1)N(CCc1ccccc1)Cc1cc2cc(C)ccc2[nH]c1=O (stereo not drawn)	21	10	·	-2	·	2
O=C(CCl)N(c1ccccc1)c1c[nH]c2ccccc12	-9	6	0	6	8	-10
CCOC(=O)c1c2c(n(C)c1C)C(=O)C(=O)c1ccc(Br)cc1-2	5	12	0	·	0	·
O=C(O)CCNS(=O)(=O)c1ccccc1C(F)(F)F	-60*	-68	0	-6	0	9
CCn1c(=O)cc(OCC(=O)NCCCN2CCC(C)CC2)c2ccccc21	20	46	0	-1	3	-7
COc1ccc(N=Nc2nc3cc(Br)c(Br)cc3n2C)c(OC)c1	·	·	0	22	1	-23
Cc1ccc(OCc2nc(-c3ccccc3)no2)c(C)c1	56	109*	1	6	-5	-1
CCOc1ccc(C(=O)Cc2cc3cccc(OC)c3oc2=O)cc1	3	15	·	21	-1	-14
Cc1c(-c2ccc(Br)cc2)nc2ccccn12	26	51*	0	35	-4	-12
Cc1ccc(NC(=S)NC(=O)c2cncc(Br)c2)cc1Cl	-5	11	·	·	·	·
COc1ccc(Br)cc1CN(C)C(C)C(=O)Nc1cccc(C(C)=O)c1 (stereo not drawn)	0	40	0	2	1	-9
CC(=S)/C=C1\Sc2ccccc2N1C	1	-5	0	4	1	-6
CNC(=O)c1ccc(S(=O)(=O)c2ccc(Cl)cc2)c(NC(C)=O)c1	-10	-28	·	15	0	-8
Cc1ccnc(SCC(=O)c2ccc(Br)cc2)c1C#N	53	90*	0	31	0	-4
CCN(CC(=O)Nc1cc(Cl)ccc1C)C(=O)CCOc1ccccc1C	11	14	·	0	2	7
Brc1ccc2c(c1)C(c1cccnc1)=NNC(c1cccs1)=N2	26	64*	0	25	-3	-13
CC(=O)c1csc(COc2ccc(Cl)cc2)n1	24	61*	·	0	1	7
